From PubChem BioAssay (NCATS) come the findings set out here.

What all share (assay): qHTS profiling for inhibitors of Plasmodium falciparum proliferation (AID 504749); note: nearly all actives have a fitted effect of over 60% in size
Conditions in all cases: P. falciparum in erythrocytes, SYBR Green DNA, 72 h; series mostly up to 28.7 µM
In general terms: Quantitative high-throughput screening tests each substance at several concentrations.

The test system of assay [1] is ATS95. Put shortly: (§1)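 Parasite proliferation within erythrocytes, 72 h exposure. Endpoint: SYBR Green I fluorescence after overnight lysis at room temperature. Controls: 0.29 uM artemisinin, DMSO.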
In assay [2] the test system is CP191. Put shortly:
as §1

Assay [3] has as its system CP203. An outline of the steps:
as §1

The subject of assay [4] is CP215. Put shortly:
as §1

The subject of assay [5] is CP217. Put shortly: as §1
The test system of assay [6] is CP237. An outline of the steps: as §1
The subject of assay [7] is CP238. An outline of the steps:
as §1

Assay [8] deals with CP247. Put shortly:
as §1

Assay [9] has as its system CP250. An outline of the steps:
as §1

The subject of assay [10] is CP256. Put shortly: as §1
Assay [11] has as its system CP260. An outline of the steps: as §1
For assay [12], the system named is CP262. An outline of the steps: as §1
For assay [13], the system named is CP265. An outline of the steps:
as §1

Assay [14] relates to C2A. An outline of the steps: as §1
The test system of assay [15] is CP192. An outline of the steps: as §1
The subject of assay [16] is CP201. Put shortly:
as §1

For assay [17], the system named is CP211. An outline of the steps: as §1
In assay [18] the test system is CP185. Put shortly:
as §1

Assay [19] relates to CP194. Put shortly: as §1
The test system of assay [20] is CP252. Put shortly: as §1

Inconclusive results are not listed. Calls of active or inactive are those of the source. Calls come from the whole dose curve; as a rule, active = well fitted inhibition curve with a large enough effect; inconclusive = small, poorly fitted or top-dose-only effect; inactive = flat fitted curve, though single readings scatter.
Potency is the fitted concentration of half-maximal effect.

Turning to `O=C(CCCN1CCC(n2c(=O)[nH]c3ccccc32)CC1)c1ccc(F)cc1`, the Potency in assay [1] was 3.16 µM (active); in [2], 1 µM (active); in assay [3], 4.55 µM (active); in assay [4] it was 4.55 µM (active); in assay [5] it was 3.98 µM (active); in assay [6] it was 1.41 µM (active). The Potency in assay [7] is 3.55 µM (active); in assay [8], 3.55 µM (active); in assay [9], 2.82 µM (active); in assay [10], 3.55 µM (active); in assay [11], 1.58 µM (active); in assay [13], 1.12 µM (active). For the same compound, the Potency result in assay [12] was “inactive”.
With `CC(Cc1ccccc1)NCc1ccccc1Cl` (stereo unspecified), the Potency entry in assay [14], in assay [2], in assay [15], in assay [16], in assay [17] and in assay [4] was “inactive” each time. Also, the Potency result in assay [9] and in assay [12] was “inactive” in each case. Besides, the Potency in assay [13] was 11.2 µM (active).
`NC(=O)OCCCc1ccccc1`: the Potency entry in [1], in assay [14], in assay [18], in assay [2], in assay [15] and in assay [19] was “inactive” in each case. For the same compound, the Potency result in assay [16], in [17], in [4], in [5], in assay [6] and in [7] was “inactive” each time. The Potency entry in assay [8], in [9], in assay [20], in assay [10], in [11] and in assay [12] was “inactive” each time. Also, in assay [13], the Potency result was “inactive”.
For the compound `CN1C(=O)CN=C(c2ccccc2)c2cc([N+](=O)[O-])ccc21`, the Potency result in assay [1], in [14], in assay [18], in assay [2], in assay [15] and in assay [19] was “inactive” throughout. The Potency result in [16], in [3], in [17], in [5], in [6] and in assay [7] was “inactive” throughout. For the same compound, the Potency result in assay [8], in [9], in assay [20], in [10], in assay [11] and in assay [12] was “inactive” throughout. Further, the Potency result in [13] is “inactive”.
As for `O=C(O)c1nn(Cc2ccc(Cl)cc2Cl)c2ccccc12`, the Potency result in [1], in assay [14], in assay [18], in [2], in [15] and in [19] was “inactive” throughout. Besides, the Potency entry in [16], in [17], in assay [4], in assay [5], in [6] and in assay [7] was “inactive” throughout. Moreover, the Potency result in assay [8], in assay [9], in assay [20], in [10], in [11] and in [12] was “inactive” throughout. Also, the Potency entry in assay [13] was “inactive”.
In the case of `CN1C[C@@H](NS(=O)(=O)N(C)C)C[C@@H]2c3cccc4c3c(cn4C)C[C@H]21`, the Potency result in [1], in assay [14], in [18], in assay [2], in [19] and in assay [16] was “inactive” each time. Besides, the Potency entry in assay [3], in [4], in assay [5], in assay [7], in assay [8] and in assay [9] was “inactive” throughout. Also, the Potency result in assay [20], in assay [12] and in assay [13] was “inactive” throughout.
With `NC(=O)CN1CCCC1=O`, the Potency entry in assay [1], in [14], in assay [18], in [2], in assay [15] and in assay [19] was “inactive” each time. Moreover, the Potency result in assay [16], in [3], in [17], in [4], in assay [5] and in assay [6] was “inactive” throughout. Also, the Potency result in [7], in assay [8], in assay [9], in assay [20], in assay [10] and in [11] was “inactive” in each case. Besides, the Potency entry in assay [12] and in assay [13] was “inactive” each time.
As to `Cc1c(Cl)c(=O)oc2cc(OP(=O)(OCCCl)OCCCl)ccc12`, the Potency is 7.94 µM (active) in assay [1]; 10 µM (active) in assay [14]; 10 µM (active) in assay [2]; 9.53 µM (active) in assay [19]; 13.5 µM (active) in assay [16]; 8.49 µM (active) in assay [3]. Further, the Potency in assay [17] was 9.53 µM (active); in assay [4] it was 9.53 µM (active); in assay [5], 8.91 µM (active); in assay [6], 7.94 µM (active); in assay [7], 8.91 µM (active); in [9], 8.91 µM (active). For the same compound, the Potency was 8.91 µM (active) in assay [20], 10 µM (active) in assay [10], 7.57 µM (active) in [12] and 7.94 µM (active) in assay [13].
On to `O=C1NCN(c2ccccc2)C12CCN(CCCOc1ccc(F)cc1)CC2`, for which the Potency result in assay [15], in [16], in assay [4], in assay [20], in assay [10] and in assay [12] was “inactive” throughout. Moreover, the Potency in assay [6] is 5.01 µM (active).
For the compound `COCC(=O)N(c1c(C)cccc1C)C(C)C(=O)OC` (stereo unspecified), the Potency entry in assay [14], in assay [15], in assay [19], in assay [16], in assay [3] and in assay [17] was “inactive” in each case. In addition, the Potency result in assay [4], in assay [6], in [10], in assay [11] and in [12] was “inactive” in each case.
In the case of `COC(=O)C1=CCCN(C)C1`, the Potency result in assay [1], in assay [14], in assay [18], in assay [2], in assay [15] and in assay [19] was “inactive” in each case. Also, the Potency entry in assay [16], in [3], in [17], in assay [4], in assay [5] and in assay [6] was “inactive” in each case. Further, the Potency result in [7], in assay [8], in [9], in assay [20], in assay [10] and in [12] was “inactive” each time. Further, the Potency result in assay [13] is “inactive”.
On to `CN1C(=O)[C@@H](NC(=O)c2cc3ccccc3[nH]2)N=C(c2ccccc2)c2ccccc21`, for which the Potency result in [16], in [8] and in assay [12] was “inactive” each time.
With `CN1CCc2cc(Cl)c(O)cc2[C@H]2c3ccccc3CC[C@@H]21`, the Potency entry in [14], in assay [15], in assay [16] and in [12] was “inactive” throughout. Moreover, in assay [6], the Potency was 5.62 µM (active).
As to `Clc1ccc(CO/N=C(\Cn2ccnc2)c2ccc(Cl)cc2Cl)c(Cl)c1`, the Potency is 6.31 µM (active) in assay [1]; 10 µM (active) in assay [14]; 10 µM (active) in assay [18]; 3.98 µM (active) in [2]; 16.9 µM (active) in assay [15]; 10.7 µM (active) in assay [19]. Further, the Potency in assay [3] was 5.36 µM (active); in assay [4] it was 6.75 µM (active); in assay [5], 3.98 µM (active); in [6] it was 3.98 µM (active); in [7] it was 5.01 µM (active); in assay [8], 4.47 µM (active). Further, the Potency in [9] was 7.08 µM (active); in assay [20] it was 6.31 µM (active); in [11] it was 7.08 µM (active); in assay [12], 15.1 µM (active); in assay [13], 4.47 µM (active).
With `CCCCCCCCCCCC[N+](C)(C)CCOc1ccccc1`, the Potency in assay [14] is 7.08 µM (active); in assay [18] it was 7.94 µM (active); in assay [2], 4.47 µM (active); in assay [15], 9.53 µM (active); in assay [19], 15.1 µM (active); in [16] it was 10.7 µM (active). Moreover, the Potency is 10.7 µM (active) in [3]; 8.49 µM (active) in assay [17]; 12 µM (active) in assay [4]; 6.31 µM (active) in [5]; 5.01 µM (active) in [6]; 7.94 µM (active) in [7]. In addition, the Potency in [8] was 7.08 µM (active); in assay [9], 7.94 µM (active); in assay [20] it was 7.94 µM (active); in assay [10], 5.62 µM (active); in [11], 3.98 µM (active); in assay [12], 5.36 µM (active). In assay [13], the Potency was 6.31 µM (active).
